Results filed as inconclusive are left out. The source made the active and inactive calls. Calls follow the shape of the full dose curve.
Assay: p53 small molecule agonists, cell-based qHTS assay: qHTS cell viability counter screen (AID 1963581); also: nearly all actives have a fitted effect of over 45% in size
Conditions: p53RE-bla HCT-116 viability, ATP luminescence, 16 h; series mostly up to 66 µM; activity change, negative = cytotoxicity: at the top concentration
Text: National Center for Advancing Translational Sciences [NCATS]
Division of Preclinical Innovation [DPI]
U.S. Environmental Protection Agency [EPA]
National Institutes of Environmental Health Sciences [NIEHS]
National Toxicology Program [NTP]
U.S. Food and Drug Administration [FDA]
p53, a tumor suppressor protein, is activated following cellular insult, including DNA damage and other cellular stresses. The activation of p53 regulates cell fate by inducing DNA repair, cell cycle arrest, apoptosis, or cellular senescence. The activation of p53, therefore, is a good indicator of DNA damage and other cellular stresses. The CellSensor p53RE-bla HCT-116 cell line (Invitrogen) contains a stably integrated beta-lactamase reporter gene under control of the p53 response elements. The activation of the reporter gene under culture conditions can be detected by fluorescence intensity. This cell line was used to screen the Tox21 compound library in a 1536-well plate format and to identify agonists that activate the p53 signaling pathway. The cytotoxicity of the Tox21 compound library against the p53 RE-bla HCT-116 cell line was tested in parallel by measuring the intra cellular ATP content in the same wells.
Tox21 Assay Protocol Summary:
The p53RE-bla cells were dispensed at 4,000 cells/5 ul/well in 1536-well black wall/clear bottom plates using a Multidrop dispenser. After the assay plates were incubated at a 37 C/5% CO2 incubator for 5 hours, 23 nL of compounds dissolved in DMSO, positive controls or DMSO only was transferred to the assay plate by a pin tool. The plates were incubated at 37 C for 16 hours. After 1 uL of LiveBLAzerTM B/G FRET substrate was added using a Flying Reagent Dispenser, the plates were incubated at room temperature for 2 hours, and fluorescence intensity was measured by an Envision plate reader. For cell viability readout that measures cytotoxicity, 4 ul/well of CellTiter-Glo reagent was added into the assay plates using a Flying Reagent Dispenser. After 30 min incubation at room temperature, the luminescence intensity in the plates was measured using a ViewLux plate reader.
% is scaled to controls: 0 for no effect and ±100 for the full control effect.

| Compound | activity change, negative = cytotoxicity |
| --- | --- |
| Cc1c(C(C)C)c(=O)n(-c2ccccc2)n1C | -9.91% [at 30.3 µM] (inactive) |
| CN(CCOc1ccc(NS(C)(=O)=O)cc1)CCc1ccc(NS(C)(=O)=O)cc1 | -1.23% [at 30.3 µM] (inactive) |
| CCCCCCCCN(C)CCCCCCCC | 0.883% (inactive) |
| ONc1ccccc1 | -4.17% (inactive) |
| CC(C)c1cc(C(C)C)cc(C(C)C)c1 | -26.7% (inactive) |
| Cc1occc1C(=O)Nc1ccc(C(=O)N2CCC(F)(F)/C(=C\C(=O)N3CCC(N4CCCCC4)CC3)c3ccccc32)cc1 | -11.9% [at 30.3 µM] (inactive) |
| NCCS | 0.741% [at 30.3 µM] (inactive) |
| CCCCOC(=O)C(C)O (stereo not given) | -13.7% (inactive) |
| CC(C)(C)c1nnc(NS(=O)(=O)c2ccccc2)s1 | -0.111% [at 30.3 µM] (inactive) |
| CC(C)(C)C(=O)/C=C/c1ccc(Cl)cc1 | -0.0443% (inactive) |
| C[C@H](CN1CCCC1)C(=O)c1ccc(C(F)(F)F)cc1 | 0.294% [at 30.3 µM] (inactive) |
| Cc1cccc(CN2CCN(C(c3ccccc3)c3ccc(Cl)cc3)CC2)c1 (stereo not given) | -14.2% [at 30.3 µM] (inactive) |
| CCc1cccc(C)c1N(C(=O)C(=O)O)C(C)COC (stereo not given) | 23.6% (inactive) |
| Cn1cccc1 | -6.39% (inactive) |
| CC(=O)c1cnccn1 | 16.3% (inactive) |
| CCCCC(CC)COC(=O)CCCCCCCCC(=O)OCC(CC)CCCC (stereo not given) | -0.546% (inactive) |
| NC1CCN(c2nc3c(cc2F)c(=O)c(C(=O)O)cn3-c2ccc(F)cc2F)C1 (stereo not given) | 3.54% [at 30.3 µM] (inactive) |
| CC(C)(C)CC(=O)OCC(=O)[C@@]1(O)CC[C@H]2[C@@H]3CCC4=CC(=O)C=C[C@]4(C)[C@H]3[C@@H](O)C[C@@]21C | -16.1% [at 30.3 µM] (inactive) |
| CCCCCCCCCCCCCCCCCl | -1.41% [at 13.5 µM] (inactive) |
| CC(C(=O)O)c1cccc(Oc2ccccc2)c1 (stereo not given) | 0.151% [at 30.3 µM] (inactive) |

| Compound | activity change, negative = cytotoxicity |
| --- | --- |
| COc1c(N2C[C@@H]3CCCN[C@@H]3C2)c(F)cc2c(=O)c(C(=O)O)cn(C3CC3)c12 | 4.37% [at 30.3 µM] (inactive) |
| Cc1[nH]c(=O)c(C#N)cc1-c1ccc2nccn2c1 | 28.2% [at 30.3 µM] (inactive) |
| CCCCCCCCCCCCCCCC[N+](C)(C)CCN(Cc1ccc(OC)cc1)c1ncccn1 | -24.2% [at 30.3 µM] (inactive) |
| CC(C)(C)C(=O)OCOC(=O)[C@@H]1N2C(=O)[C@@H](NC(=O)[C@H](N)c3ccccc3)[C@H]2SC1(C)C | 3.11% [at 30.3 µM] (inactive) |
| Cl[Si](Cl)(c1ccccc1)c1ccccc1 | 8.83% (inactive) |
| C=C(C)C(=O)OC1CC(C)CC(C)(C)C1 (stereo not given) | 0.582% (inactive) |
| C=CCn1c(=O)n(CC=C)c(=O)n(CC=C)c1=O | 15.1% (inactive) |
| COC(=O)[C@@H]1[C@H]2C[C@H]3c4[nH]c5ccccc5c4CCN3C[C@@H]2CC[C@@H]1O | -13.6% [at 30.3 µM] (inactive) |
| CCC(C)CCCC(C)(C)O (stereo not given) | 0.36% (inactive) |
| CCOCCn1c(C2CCN(CCc3ccc(C(C)(C)C(=O)O)cc3)CC2)nc2ccccc21 | 0.978% [at 30.3 µM] (inactive) |
| Oc1cn2c(n1)Nc1ccc(Cl)c(Cl)c1C2 | -7.7% [at 13.5 µM] (inactive) |
| O=C(O)c1ccccc1Cl | 8.62% (inactive) |
| CC(CN1CC(=O)NC(=O)C1)N1CC(=O)NC(=O)C1 (stereo not given) | 0.451% (inactive) |
| O=C(O)c1ccc2cc(O)ccc2c1 | 0% (inactive) |
| C=C(C)c1ccccc1 | 5.13% (inactive) |
| O=C(O)CCNC(=O)c1ccc(N=Nc2ccc(O)c(C(=O)O)c2)cc1 | -8.15% [at 30.3 µM] (inactive) |
| O=C(O)c1ccc2c(c1)nc(C(=O)NC1CCN(C3CC3)CC1)n2Cc1cc(-c2ccc(Cl)s2)on1 | 10.9% [at 13.5 µM] (inactive) |
| O=C(O)CNCC(=O)O | -13% [at 5.99 µM] (inactive) |
| CN1C(C)(C)CCCC1(C)C | -21.9% [at 30.3 µM] (inactive) |
| Nc1ccc(C(=O)N2CC3CC(CN(Cc4ccccc4)C3)C2)cc1 | -18.5% [at 30.3 µM] (inactive) |

— PubChem BioAssay (Tox21)
